Several values for one entry are separate records, joined by “and”; a condition that tells them apart may be missing. Equal entries are not always repeated. Activity calls are given as the source filed them.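 The calls were made as follows, unless noted: active = compounds whose cell count with miR-34 switched on is under 0.7 times the count with it off; inactive = the rest.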
Assays:
[1] = stimulators of nuclear beta-catenin in C2C12, primary screen, imaging, WNT3A-conditioned medium, mouse C2C12, NPC library (AID 1117326; in the data active = nuclear beta-catenin stimulation mostly above about 4.2%, no sharp cut-off; inactive = mostly below about 10%); settings: stronger effect = higher value
[2] = stimulators of insulin release from INS-1E, primary screen, cell-based, 5 mM glucose, NPC library (AID 1117329;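 active = compound raises insulin release from rat beta cells at 5 mM glucose, no numeric limit stated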); settings: rat INS-1E insulin secretion, at 10 µM, stronger effect = higher value
[3] = growth inhibition of GSK3B-pretreated HCT116 cells – cell-based, CellTiter-Glo, 0.2 to 20 µM (AID 1117336;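 active = compounds lowering colon cancer cell viability after pretreatment blocking the GSK3B kinase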); settings: HCT116 viability after GSK3B inhibitor, at 20 µM, stronger effect = higher value
[4] = inhibition of endothelial tube formation, primary screen, imaging, VEGF stimulated, CD31 staining, tube area, NPC library (AID 1117340;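 active = compound that reduces growth-factor-driven endothelial tube area in a mixed cell culture, no cutoff stated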); settings: VEGF-stimulated ADSC/ECFC co-culture, at 10 µM, stronger effect = higher value
[5] = glucagon-like peptide 1 release enhancers, primary assay, NCI-H716 cell line, NPC library (AID 1117341;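 active = compound raises GLP1 secretion from the human gut endocrine cells, with no numeric limit stated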); settings: NCI-H716 cells, at 10 µM, stronger effect = higher value
[6] = HCT116 colon cancer cell growth inhibition, primary screen, CellTiter-Glo luminescence, NPC library (AID 1117342;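 active = compounds that lower survival of HCT116 colon cancer cells in the luminescence readout, no numeric limit stated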); settings: at 20 µM (top of the series)
[7] = CellTiter-Glo luminescent readout of SW480 viability loss, NPC library primary (AID 1117343;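 active = compounds that lower viability of the colon cancer cells in the luminescence readout, with no numeric limit stated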); settings: CellTiter-Glo luminescence; at 20 µM (top of the series) unless noted
[8] = decreased DLD-1 cellular survival, CellTiter-Glo luminescent readout, NPC compound collection, primary HTS (AID 1117346;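 active = compounds that lower survival of DLD-1 colon cancer cells in the luminescence readout, no cutoff given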); settings: DLD-1 viability, CellTiter-Glo luminescence; at 20 µM (top of the series)
[9] = differential killing of epithelial or mesenchymal cells, primary screen, imaging, PC-3E GFP, TEM4-18 mCherry, co-culture (AID 1345086;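 active = compounds killing one labelled cell type while sparing the other, by normalised counts and ratio limits, not self-fluorescent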;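 as to all read-outs here: cells exposed to compound for 72 h before imaging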;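 as to red/green cell ratio (normalised): normalised mesenchymal count divided by normalised epithelial count so high means epithelial killing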); settings: imaging cell counts, at 1 µM; for red/green cell ratio (normalised): actives lie on both sides, counts scaled to control wells, 1 = unselective
[10] = sensitizers of A549 cells to miR-34 induction, primary screen, imaging, A549 dox-inducible miR-34, nuclei and caspase counts (AID 1347080); settings: A549 miR-34 inducible, Hoechst nuclei count, 48 h
[11] = survival rescue of mitochondrial mutant cells in low glucose, primary screen, MELAS cybrids, Rieske KO mouse fibroblasts, CellTiter-Glo (AID 1508586;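 active = mean z-score across replicates of 1.96 or higher in either the MELAS or the Rieske mutant cell line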;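 also: z relative to plate mean and SD of compound and empty wells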)
[12] = biological target: NAD(+) hydrolase SARM1 (Homo sapiens) (UniProt Q6SZW1); assay: SARM1 TIR NADase inhibitors, cell lysate, NAD-Glo luminescence (AID 1508614;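 active = compound whose remaining NAD level is above about 45 nM, limit read from the data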;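 also: higher remaining NAD means stronger inhibition of SARM1 NADase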); settings: SAM-TIR HEK293T lysate NADase, at 1 µM, stronger effect = higher value
Sequence of NAD(+) hydrolase SARM1 (Homo sapiens) (Q6SZW1 whole entry, looked up): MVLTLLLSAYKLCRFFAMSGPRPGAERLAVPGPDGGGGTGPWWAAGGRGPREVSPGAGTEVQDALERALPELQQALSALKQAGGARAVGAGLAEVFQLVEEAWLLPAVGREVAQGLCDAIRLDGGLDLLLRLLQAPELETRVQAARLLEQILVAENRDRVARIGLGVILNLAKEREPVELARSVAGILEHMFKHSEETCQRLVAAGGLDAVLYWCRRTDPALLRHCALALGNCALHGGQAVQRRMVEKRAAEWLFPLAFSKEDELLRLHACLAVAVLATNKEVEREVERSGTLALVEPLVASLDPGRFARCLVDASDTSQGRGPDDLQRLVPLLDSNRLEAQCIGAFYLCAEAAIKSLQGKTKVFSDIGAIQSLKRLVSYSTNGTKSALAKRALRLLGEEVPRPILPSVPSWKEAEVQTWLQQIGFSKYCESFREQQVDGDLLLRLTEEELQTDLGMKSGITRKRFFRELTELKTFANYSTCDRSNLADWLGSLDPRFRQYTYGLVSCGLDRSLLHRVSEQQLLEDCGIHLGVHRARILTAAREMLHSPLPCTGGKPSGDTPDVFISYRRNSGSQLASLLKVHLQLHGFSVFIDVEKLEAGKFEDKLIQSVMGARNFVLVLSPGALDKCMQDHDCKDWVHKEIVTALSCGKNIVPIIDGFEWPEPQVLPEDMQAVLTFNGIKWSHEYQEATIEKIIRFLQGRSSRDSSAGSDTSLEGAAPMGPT

[13] = LFS_MB_P medulloblastoma growth inhibition, cell-based, chromothripsis tumors, cisplatin or BGB combos (AID 1671449; in the data active = inhibition above about 80%;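 also: cells exposed for 96 hours; 0% = vehicle DMSO and 100% = killing by high DMSO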); settings: LFS_MB_P medulloblastoma cells
[14] = HDN33 neuroblastoma growth inhibition, cell-based, chromothripsis tumors, cisplatin or BGB combos (AID 1671450; in the data active = inhibition above about 80%;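 also: cells exposed to compound for four days; 0% = vehicle DMSO and 100% = cell killing by high DMSO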); settings: HDN33 neuroblastoma cells, stronger effect = higher value
[15] = ICB984 medulloblastoma cell growth inhibition, synergistic combos for chromothripsis tumors, cisplatin or BGB combos (AID 1671451; call rule not given here;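 also: cells exposed for 96 hours before readout; 0% = vehicle DMSO and 100% = killing by high DMSO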); settings: ICB984 medulloblastoma cells, drug combinations, stronger effect = higher value
[16] = HTB85 osteosarcoma cell growth inhibition, synergistic combos for chromothripsis tumors, BGB or cisplatin IC20 combos (AID 1671453; in the data active = inhibition above about 80%;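 also: cells exposed for 96 hours before readout; 0% = vehicle DMSO and 100% = high DMSO killing control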); settings: HTB85 osteosarcoma cells, drug combinations, stronger effect = higher value
[17] = MDA-MB-436 breast carcinoma cell growth inhibition, synergistic combos for chromothripsis tumors, BGB or cisplatin combos (AID 1671458; call rule not given here;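 also: cells exposed for 96 hours; 0% = vehicle DMSO and 100% = killing by high DMSO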); settings: MDA-MB-436 breast carcinoma growth inhibition, drug combinations, stronger effect = higher value
[18] = measured here: epithelial PC-3E GFP cell survival
[19] = measured here: mesenchymal TEM4-18 mCherry cell survival
[20] = stronger effect = lower value, cell number ratio, induced over uninduced
[21] = measured here: relative caspase fold change +Dox/-Dox
[22] = measured here: total cells with miR-34 induction, stronger effect = lower value
[23] = measured here: total cells without miR-34 induction
[24] = MELAS cybrid survival, CellTiter-Glo 48 h, stronger effect = higher value
[25] = Rieske KO mouse fibroblast survival, CellTiter-Glo 72 h

In the case of `Nc1ccc2cc3ccc(N)cc3nc2c1`, the nuclear beta-catenin stimulation ([1]; at 10 µM) is reported as 164% (active), the nuclear beta-catenin stimulation ([1]; stimulation, at 2 µM) is reported as 9.1% and the insulin secretion stimulation [2] is reported as 24% (active). The viability decrease [3] was 42% (active), the tube area decrease [4] was -95.9% (inactive) and the GLP1 secretion stimulation [5] was 11.8% (inactive). For the same compound, the inhibition of viability [6] was 104% (active), the viability decrease (inhibition) [7] was 106% (active) and the viability decrease (inhibition) [8] was 45.9% (active). The red/green cell ratio (normalised) [9] was 0.58 (inactive), the normalised cell number [9, 18] was 0.74 and the normalised cell number [9, 19] was 0.43. The fold change [10, 20] was 0.846 (inactive) and 0.958 (inactive), the fold change [10, 21] was 0.821 and 1.18 and the cell count [10, 22] was 1150 and 2160. For the same compound, the cell count [10, 23] was 1360 and 2260, the z-score [11, 24] was 2.13 (active) and the z-score [11, 25] was -2.97. The remaining NAD [12] was 10 nM (inactive), the inhibition ([13]; at 0.5 µM, stronger effect = higher value) was -32.2% (inactive) and the inhibition ([13]; measured here: combination with BGB IC20, at 0.005 µM) was 13.5%. It also gave an inhibition ([13]; measured here: combination with BGB IC40, at 0.005 µM) of -11.3%, an inhibition ([13]; measured here: combination with BGB IC40, at 0.05 µM) of 22.5% and an inhibition ([13]; measured here: combination with cisplatin, at 0.5 µM, stronger effect = higher value) of -47.3%. For the same compound, the inhibition ([13]; measured here: combination with cisplatin, at 5 µM, stronger effect = higher value) was 91.6%, the inhibition ([14]; BGB combo, at 5 µM) was 96.4% and the inhibition ([14]; at 0.5 µM) was -6.06% (inactive). It also gave an inhibition ([14]; cisplatin combo, at 5 µM) of 99.6%, an inhibition ([14]; measured here: with BGB IC20 combination, at 0.5 µM) of 5.24% and an inhibition ([14]; measured here: with cisplatin IC20 combination, at 0.5 µM) of -17.9%. It also gave an inhibition ([14]; single agent, at 5 µM) of 97.6%, an inhibition ([15]; BGB IC20 combo, at 0.005 µM) of -22.1% and an inhibition ([15]; BGB IC40 combo, at 0.005 µM) of -20.5%. The inhibition ([15]; BGB IC40 combo, at 0.05 µM) was 98.8%, the inhibition ([15]; at 0.5 µM) was -20.2% (inactive) and the inhibition ([15]; cisplatin combo, at 0.05 µM) was 98.8%. For the same compound, the inhibition ([15]; cisplatin combo, at 0.5 µM) was -22.1%, the inhibition ([15]; cisplatin combo, at 5 µM) was -11.1% and the inhibition ([15]; measured here: 5 uM single agent, at 5 µM) was -9.35%. For the same compound, the inhibition ([16]; at 0.5 µM) was -33.1% (inactive), the inhibition ([16]; measured here: with BGB IC20, at 0.5 µM) was -40.6% and the inhibition ([16]; measured here: with BGB IC20, at 5 µM) was 79.3%. The inhibition ([16]; measured here: with cisplatin IC20, at 0.5 µM) was -43.3%, the inhibition ([16]; measured here: with cisplatin IC20, at 5 µM) was 99.3% and the inhibition ([16]; single agent, at 5 µM) was 84.4%. The inhibition ([17]; at 0.5 µM) was 7.24% (inactive), the inhibition ([17]; measured here: BGB combination, at 0.5 µM) was -0.519% and the inhibition ([17]; measured here: BGB combination, at 5 µM) was 92.2%. It also gave an inhibition ([17]; measured here: cisplatin combination, at 0.5 µM) of -19.4% and an inhibition ([17]; measured here: cisplatin combination, at 5 µM) of 97.5%.

In the case of `CCN(CC)CCNC(C(=O)OCCC(C)C)c1ccccc1` (stereo not drawn), the nuclear beta-catenin stimulation ([1]; at 10 µM) is reported as -0.8% (inactive), the nuclear beta-catenin stimulation ([1]; stimulation, at 2 µM) is reported as -0.5% and the insulin secretion stimulation [2] is reported as 32.4% (active). The viability decrease [3] was 6.1% (inactive), the tube area decrease [4] was -3.9% (inactive) and the GLP1 secretion stimulation [5] was 8.2% (inactive). The inhibition of viability [6] was 0.2% (inactive), the viability decrease (inhibition) [7] was 26.1% (inactive) and the viability decrease (inhibition) [8] was 9.9% (inactive). The red/green cell ratio (normalised) [9] was 1.16 (inactive), the normalised cell number [9, 18] was 0.66 and the normalised cell number [9, 19] was 0.76. The fold change [10, 20] was 0.979 (inactive), the fold change [10, 21] was 0.754 and the cell count [10, 22] was 8430. The cell count [10, 23] was 8620, the z-score [11, 24] was 0.328 (inactive) and the z-score [11, 25] was 0.121. For the same compound, the remaining NAD [12] was 10 nM (inactive).

With `COc1ccc(O)cc1` the nuclear beta-catenin stimulation ([1]; at 10 µM) was 1.7% (inactive), the nuclear beta-catenin stimulation ([1]; stimulation, at 2 µM) was 0.5% and the insulin secretion stimulation [2] was -1.8% (inactive). For the same compound, the viability decrease [3] was 12.9% (inactive), the tube area decrease [4] was 18.7% (inactive) and the GLP1 secretion stimulation [5] was -0.4% (inactive). The inhibition of viability [6] was -4.9% (inactive), the viability decrease (inhibition) [7] was 88.2% (active) and the viability decrease (inhibition) [8] was 27.4% (inactive). The red/green cell ratio (normalised) [9] was 1.14 (inactive), the normalised cell number [9, 18] was 1.04 and the normalised cell number [9, 19] was 1.18. The fold change [10, 20] was 0.919 (inactive) and 0.917 (inactive), the fold change [10, 21] was 0.877 and 0.265 and the cell count [10, 22] was 7700 and 8110. For the same compound, the cell count [10, 23] was 8370 and 8840, the z-score [11, 24] was -0.189 (inactive) and the z-score [11, 25] was -0.254. The remaining NAD [12] was 10 nM (inactive).
